Here are results for 39 molecules from PubChem BioAssay.

The structures appear in SMILES notation.

For the experiment, the system named is Rat fibroblasts (CREF). In words: inhibition of PEG-3 promoter-driven reporter – cell-based, HeLa, luciferase, CREF/GAPDH counter-screen panel, dose response (AID 624167). To be noted: CREF/GAPDH counter-screens; run 2, dose range 1, at 100 µM (top of the series). On the technique in general: A counterscreen serves to expose hits that act by an unwanted route or on another target.
As usually defined, the inhibition is the share of the control response that was lost under treatment. A high value points to strong suppression. The molecule `c1ccc(-c2nc(-c3ccccn3)no2)cc1` gave an inhibition of 98.3%.

`COc1ccccc1CNCC(O)Cn1c2ccccc2c2ccccc21` (centres undefined) returned an inhibition of 98.9%.

The molecule `CN(C)c1c([N+](=O)[O-])cc(N2C(=O)C=CC2=O)cc1[N+](=O)[O-]` had an inhibition of 100%.

`O=C(Nc1ncc([N+](=O)[O-])s1)c1ccc2c(c1)OCO2`: the inhibition was 91.7%.

For the molecule `C/C(=N\NC(=O)c1cc(C2CC2)nc2ccccc12)c1ccc(O)cc1O`, the inhibition stood at 65.1%.

In turn, `Nc1ccc(-c2nc3ccc(C(=O)O)cc3s2)cc1` registered an inhibition of 90.5%.

Molecule `O=C(NCCc1ccccc1)c1ccc2c(c1)OCO2` yielded an inhibition of 93.7%.

As to `CN(C)c1ccc(/C=C(\C#N)c2ccccn2)cc1`, the inhibition was determined as 99%.

The molecule `CCCN1C=CC(=C2C(=O)c3ccccc3C2=O)C=C1` yielded an inhibition of 100%.

`O=C(/C=C\Nc1ccc2c(c1)OCO2)c1ccccn1` yielded an inhibition of 97.2%.

In turn, `CC1CCN(c2ccc(-c3cccs3)nn2)CC1` gave an inhibition of 96.2%.

Turning to `CN[C@H]1C[C@H]2c3[nH]c4ccc(-c5ccc(OC)cc5)cc4c3CCN2C(=O)[C@H]1[C@H](C)O`, the inhibition was 99.6%.

On to `CCCC(=O)NC(c1ccc(C(C)C)cc1)c1ccc2cccnc2c1O` (centres undefined), for which the inhibition is 7.77%.

On to `CCCS(=O)(=O)c1cnc(C2COc3ccccc3O2)nc1N` (centres undefined), for which the inhibition is 87.6%.

In the case of `O=C(Nc1nc2cc3c(cc2s1)OCO3)C1=COCCO1`, the inhibition came out at 94%.

Consider `O=C(Nc1nc2cc3c(cc2s1)OCCO3)C1=COCCO1`, for which the inhibition was determined as 97%.

The molecule `CN(C)c1ccc(/C=C/c2ccc3c4ccccc4ccc3[n+]2-c2ccccc2)cc1` registered an inhibition of 100%.

`CCOC(=O)c1c(SCCN2CCCCC2)n(-c2ccccc2)c(=S)n(-c2ccccc2)c1=O` gave an inhibition of 94.6%.

Take `CN=c1scc(-c2ccccc2F)n1/N=C/c1ccc[nH]1`: the inhibition worked out at 100%.

`Cc1nc(SCC(=O)Nc2nc3ccccc3s2)c(C#N)c(C)c1C` displayed an inhibition of 97%.

`O=[N+]([O-])c1ccc(S(=O)(=O)c2ccccc2)nc1` came in with an inhibition of 98.6%.

As to `COc1ccc(-n2c(O)c(/C=N/Nc3nc(C)cc(C)n3)c3ccccc3c2=O)cc1OC`, the inhibition is 68.5%.

The molecule `O=C(Nc1ccc(Cc2ccncc2)cc1)c1ccc([N+](=O)[O-])o1` returned an inhibition of 99.5%.

In turn, `Cc1ccc(-c2nc(-c3ccccn3)no2)cc1Cl` returned an inhibition of 99.4%.

For the molecule `Cc1ccc2nc(-c3ccc4c(c3)OCCO4)cn2c1`, the inhibition amounted to 99.9%.

As for `N=c1n(CC(=O)c2ccc([N+](=O)[O-])cc2)c2ccccc2n1Cc1ccc(Cl)cc1`, the inhibition is 99.4%.

`O=C(N/N=C/c1ccc(Cl)c([N+](=O)[O-])c1)c1cc(-c2ccc3c4c(cccc24)CC3)n[nH]1`: the inhibition turned out to be 4.99%.

Turning to `Cc1cc(N2CCN(C)CC2)ccc1NC(=O)c1c2c(nc3ccccc13)CCN(Cc1ccccc1)C2`, the inhibition stood at 99.8%.

For `O=C(CNC(=O)C(c1ccccc1)c1ccccc1)N/N=C/c1ccc(O)cc1O`, the inhibition worked out at 35.6%.

The molecule `COc1ccc(-c2cc3nc(C)n(N)c(=O)c3s2)cc1` came in with an inhibition of 98.9%.

`Cc1cc(C2=NNC(=NC3CC3)SC2)c(C)n1-c1ccccc1F` registered an inhibition of 97.5%.

`Cc1ccccc1CNC(=O)C1CCCN(c2nnc(C)c3c(C)n(-c4ccccc4)nc23)C1` (centres undefined) displayed an inhibition of 99.4%.

For `CC(C)CC1C(=O)N(Cc2cn(Cc3ccco3)nn2)CCS(=O)(=O)N1Cc1ccc(-c2ccc(F)cc2)cc1` (centres undefined), the inhibition was 100%.

The molecule `Cc1ccccc1OCC(=O)Nc1cccc(C(=O)O)c1` showed an inhibition of 68.4%.

In the case of `CN=c1sc2c(n1C)C(=O)c1ccccc1C2=O`, the inhibition was determined as 98.9%.

For `COCCCNC(=O)c1ccc(Cn2c(=O)c3ccccc3n(Cc3ccccc3C#N)c2=O)cc1`, the inhibition was determined as 38.4%.

In the case of `Cc1oc(-c2ccc3c(c2)OCCO3)cc1C(=O)O`, the inhibition came out at 81.3%.

As for `Oc1c(I)cc(Cl)c2cccnc12`, the inhibition was found to be 85.5%.

Molecule `Cc1nc(C)c(C(=O)N/N=C/c2cc(Br)ccc2O)s1` returned an inhibition of 46.2%.
